Screens as filed in PubChem BioAssay.
NIH3T3 tox – cytotoxic compounds in NIH 3T3 cells | hit rate 4.3% among 94,000 | AID 1345082 | NIH 3T3 viability, CellTiter-Glo ATP luminescence, 48-72 h | Potency, µM (doses to about 96.7 µM), actives largely listed as inhibitors; also: nearly all actives have a fitted effect of over 55% in size
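Mouse fibroblast NIH 3T3 cells, 400 per well, received compound via pintool and were incubated for 48 or 72 hr prior to CellTiter-Glo ATP luminescence measurement.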
HEK293 tox – kills HEK 293 cells | HEK 293 viability, ATP luminescence (CellTiter-Glo), 48-72 h | Potency, µM (doses to about 115 µM), usual class: inhibitors | hit rate 6.6% among 94,000; also: nearly all actives have a fitted effect of over 60% in size
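250 HEK 293 cells/well; compound by pintool; incubated 48 or 72 hr at 37 degree Celsius; CellTiter-Glo added, 10 min RT, luminescence imaged.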
NPR1 antag – human Npr1 receptor antagonism; P16066; HEK293 hNpr1 GloSensor cGMP, ANP-stimulated luminescence; Potency, µM (highest dose often 46.3 µM), hits mostly inhibitors; hit rate 1.6% among 76,000; calls by dose curve; also: nearly all actives have a fitted effect of over 60% in size
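Compound pre-incubated 30 min at room temperature on GloSensor-loaded HEK293 cells stably carrying hNpr1 and the pGS-40F cGMP biosensor. Stimulation uses hNppA at 0.1 nM final; luminescence is taken at baseline and 20 min post-agonist.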
GPT2 inh – GPT2 alanine aminotransferase inhibition | Q8TD30 | Recombinant GPT2, coupled pyruvate oxidase/HRP Amplex Red fluorescence | Potency, µM (top dose mostly 57.7 µM), hits mostly inhibitors | hit rate 0.25% among 100,000; also: nearly all actives have a fitted effect of over 60% in size
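Recombinant GPT2 (10ng/uL) with 250uM a-KG and 2mM L-alanine, 30 min at room temperature, in HEPES pH 7.5 buffer. Pyruvate detected by pyruvate oxidase/HRP/Amplex Red fluorescence after 30 min in the dark; AOA (50uM) as positive control.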
FLuc inh-1 – inhibitors of firefly (Photinus pyralis) luciferase | purified P. pyralis luciferase, luminescence, biochemical | Potency, µM (top dose mostly 115 µM), hits mostly inhibitors | hit rate 2.5% among 76,000 | AID 1347043; also: nearly all actives have a fitted effect of over 65% in size
Target sequence (P08659 whole entry, looked up): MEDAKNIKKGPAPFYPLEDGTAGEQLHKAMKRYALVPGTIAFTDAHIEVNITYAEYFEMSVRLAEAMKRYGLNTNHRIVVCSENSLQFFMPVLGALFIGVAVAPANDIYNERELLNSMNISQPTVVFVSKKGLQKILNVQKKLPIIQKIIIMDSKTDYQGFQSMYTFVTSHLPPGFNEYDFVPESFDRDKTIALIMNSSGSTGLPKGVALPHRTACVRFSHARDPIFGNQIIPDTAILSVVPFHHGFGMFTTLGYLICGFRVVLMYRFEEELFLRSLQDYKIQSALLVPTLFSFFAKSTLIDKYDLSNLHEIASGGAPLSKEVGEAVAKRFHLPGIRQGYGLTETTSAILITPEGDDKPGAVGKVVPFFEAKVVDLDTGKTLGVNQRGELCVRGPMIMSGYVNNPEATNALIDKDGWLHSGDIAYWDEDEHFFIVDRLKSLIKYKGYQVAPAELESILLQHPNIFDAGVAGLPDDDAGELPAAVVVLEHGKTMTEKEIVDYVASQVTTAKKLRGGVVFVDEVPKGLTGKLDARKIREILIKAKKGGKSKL
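Luminescence read by CCD imaging after purified firefly luciferase (10nM final) was added to substrate buffer holding 10uM D-luciferin and 10uM ATP, pH 7.5, pre-dosed with compound.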
FLuc SDR no ATP – firefly luciferase binding stabilization, ATP absent. Purified FLuc-C-HiBiT, Nano-Glo HiBiT luminescence, no ATP. hit rate 7.8% among 1,300. Potency, µM (doses to about 32.7 µM), actives largely listed as activators. shares compounds with FLuc inh-1; also: nearly all actives have a fitted effect of over 55% in size
FLuc SDR ATP – firefly luciferase binding stabilization, ATP added | shares compounds with FLuc inh-1 | purified FLuc-C-HiBiT + ATP, HiBiT complementation luminescence | Potency, µM (series often up to 32.7 µM), actives largely listed as activators | hit rate 8.7% among 1,300 | AID 1963319;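 also: signal reports ligand binding via conformational change of the enzyme rather than luciferase catalysis; nearly all actives have a fitted effect of over 55% in size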
FLuc inh-2 – firefly luciferase enzyme inhibition. hit rate 42% among 1,300. shares compounds with FLuc inh-1. purified FLuc-C-HiBiT enzyme, luciferin luminescence. Potency, µM (doses to about 32.7 µM), hits mostly inhibitors; also: nearly all actives have a fitted effect of over 70% in size
A number is an active result; – = inactive; ? = inconclusive; · = not tested or not shown; [ ] = remark or other dose. The list is not random: actives were taken first. Their share in the collection is about 10%. Unless noted, calls follow the shape of the dose curve; as a rule, active = well fitted curve in the direction sought with a large enough effect; inconclusive = small, poorly fitted or top-dose-only effect, or another doubt; inactive = no such curve, though single readings can be large; an effect the other way counts as inactive or inconclusive.

SMILES | NIH3T3 tox | HEK293 tox | NPR1 antag | GPT2 inh | FLuc inh-1 | FLuc SDR no ATP | FLuc SDR ATP | FLuc inh-2
O=C(O)C1(CCc2ccccc2)CCCN(c2ncnc3nc[nH]c23)C1 (centres undefined) | – | – | – | – | – | – | – | –
O=C1OC[C@@H]2CCN(Cc3cccc(Cl)c3)Cc3ccc(F)cc3N12 | ? | ? | – | – | – | · | · | ·
Nc1nc(C2CC(N)C2)cc(N2CC(c3nc4ccccc4[nH]3)C2)n1 (centres undefined) | – | – | – | – | – | · | · | ·
CC(C)c1nc2c(c(-c3ccc(O)cc3)n1)CN(Cc1ccccc1)CC2 | – | ? | – | – | – | – | – | –
Cc1cc(C(=O)N[C@H](C)c2c(-c3ccc(Cl)cc3)noc2C(=O)O)c(C)o1 | – | – | – | – | – | · | · | ·
Cc1cccc(C(=O)N2CCN(C(=O)c3nnn4c3COC(c3ccc(Cl)cc3)C4)CC2)c1 (centres undefined) | – | ? | – | – | – | · | · | ·
O=C(NCc1ccc(F)cc1)c1ccc2oc(-c3cccnc3Cl)nc2c1 | – | ? | · | – | · | · | · | ·
Cn1ncc2c(C(=O)NCc3cccc(Cl)c3)cc(-c3ccc(Cl)cc3)nc21 | – | – | · | – | · | · | · | ·
COc1cccc(-c2noc(Nc3ccc(OC)c(OC)c3)n2)c1 | ? | ? | ? | – | 2µM | ? | – | 3.94µM
COc1ccc(-c2nc3c4cnn(-c5ccccc5F)c4ncn3n2)cc1 | · | · | · | · | · | – | – | ?
CN1CCCCCCN(Cc2cn(C)c3ccccc23)[C@H]2CCC[C@H]2C1=O | ? | ? | – | – | – | · | · | ·
COCCNC(=O)c1cccc2c1CCN2C(=O)C1CC1 | – | – | – | – | – | · | · | ·
Cc1c(NC(=O)c2cccc(Cl)c2Cl)cccc1-c1nc2ccccc2s1 | · | · | · | · | · | – | – | –
CCc1cccc(NCc2ccccc2-c2nnc(-c3ccccc3Cl)o2)c1 | · | · | · | · | · | – | – | –
CN1CCOc2nc(-c3ccc(Oc4ccccc4)cc3)ncc2C1=O | ? | ? | 25µM | – | 4.5µM | – | – | ?
COc1ccccc1NC(=O)Nc1cccc(-c2ccc(N3CCOCC3)nn2)c1 | ? | ? | ? | – | 1.4µM | ? | ? | 3.1µM
COc1ccc(-n2nc(C)c([C@@H]3C=C[C@@H](NC(=O)Nc4cccc(C#N)c4)C3)c2C)cc1 | ? | 89µM | ? | – | 7.9µM | – | – | ?
CCN(CC)CCNCc1ccc(-c2ccccc2)o1 | – | – | – | – | – | · | · | ·
COc1cc(NC(=O)Nc2cccc(-c3ccc(N4CCOCC4)nn3)c2)cc(OC)c1 | 32µM | ? | ? | – | 0.71µM | ? | ? | 1.8µM
Cc1ncccc1C(=O)N1CC(Oc2ccc(-c3nc(-c4ccccc4)no3)cc2)C1 | ? | 13µM | ? | – | 1µM | – | ? | 6.2µM
COc1cccc(CN2CCc3c(cc(C(=O)Nc4cc(C)ccc4OC)n3C)C2)c1 | ? | 31.6µM | – | – | 8.91µM | – | – | –
COc1ccc(S(=O)(=O)N2CCC(CCOc3ccccc3F)C2)cc1 (centres undefined) | ? | ? | – | – | – | · | · | ·
COc1ccc(NC(=O)N2CCc3c(C(=O)NCc4ccncc4)cccc32)cc1 | ? | ? | 11µM | – | 1.3µM | 12µM | 0.88µM | 0.62µM
COc1ccc(-c2cc(C(=O)NCc3cccc(OC)c3)c3cnn(C)c3n2)cc1 | ? | ? | · | – | · | · | · | ·
CCCCNC(=O)C1CCN(C(=O)c2ncn3c2COC(c2ccccc2)C3)CC1 (centres undefined) | – | – | – | – | 7.1µM | – | ? | ?
SMILES | NIH3T3 tox | HEK293 tox | NPR1 antag | GPT2 inh | FLuc inh-1 | FLuc SDR no ATP | FLuc SDR ATP | FLuc inh-2
COC(=O)c1c(-c2cccs2)csc1NC(=O)c1ccc(Br)cc1 | · | · | · | · | · | – | – | 11µM
COc1ccc(NC(=O)N2CCc3c(C(=O)NCCCN4CCCC4=O)cccc32)cc1 | – | ? | 11µM | – | 0.5µM | ? | 0.35µM | 0.25µM
COCCn1ccc2ccc(C(=O)NC3CCCc4c3[nH]c3ccccc43)cc21 (centres undefined) | ? | ? | – | – | – | · | · | ·
O=C(c1ccncc1)N1CCC(OCC2CC2)C1 (centres undefined) | – | – | – | – | – | · | · | ·
Cc1ccc(NC(=O)c2ncn(-c3ccccc3)n2)cc1Cl | · | · | · | · | · | – | – | ?
COc1ccc(CN2CCC([C@@H]3CNC[C@H]3CO)CC2)c(OC)c1 | – | – | – | – | – | · | · | ·
O=C(Nc1cccc(-c2ccc(N3CCCC3)nn2)c1)c1c(F)cccc1F | ? | 40µM | – | – | 7.1µM | ? | ? | 8.8µM
CC(Oc1ccccc1F)C(=O)Nc1ccc(-c2nc3ccccc3s2)cc1 (centres undefined) | · | · | · | · | · | – | – | ?
CC(=O)N1CCN(CC[C@H]2CN(C(=O)c3ccnc(Cl)c3)CC[C@H]2CC(=O)O)CC1 | – | – | – | – | – | · | · | ·
CCOc1ccc2nc(N(Cc3cccnc3)C(=O)c3cccs3)sc2c1 | · | · | · | · | · | – | – | –
CCN1C(=O)CCc2cc(NC(=O)c3ccc(C(C)C)cc3)ccc21 | ? | ? | ? | – | 3.5µM | – | – | ?
O=C(NCc1ccccc1Cl)c1nc2sccn2c1-c1cccnc1 | ? | ? | · | – | · | · | · | ·
CCOc1ccc2nc(NC(=O)c3ccccc3)sc2c1 | · | · | · | · | · | ? | ? | 0.881µM
CC(=O)N1CC2(CCN(Cc3c[nH]c4ccccc34)CC2)Cc2ccccc21 | ? | ? | · | – | · | · | · | ·
Cc1ccc(C(=O)NC2CCN(c3cc(C(F)(F)F)ncn3)CC2)s1 | ? | ? | – | – | – | · | · | ·
CCC1=C(C(=O)OC)C(c2ccc(OC)cc2)N2C(CC(=O)NCC3CC3)=CSC2=N1 (centres undefined) | – | ? | – | – | – | · | · | ·
CCN1c2cc(C(=O)Nc3ccc4c(c3)OCCO4)ccc2C(=O)N2CCCCCC21 (centres undefined) | ? | 18µM | ? | – | 11µM | – | – | ?
CN(C)Cc1nnc(C2CC(NC(=O)c3cc(-c4cccn4C)n[nH]3)C2)n1C (centres undefined) | – | – | – | – | – | · | · | ·
CC(C)c1nc2c(c(-c3ccc(O)cc3)n1)CCN(Cc1ccccn1)CC2 | – | – | – | – | – | – | – | –
